# Records with an inconclusive call do not appear. A call without a number means that no potency is given here. Calls of active or inactive are those of the source. The call rests on the fitted dose curve; in most records, active means well fitted inhibition curve with a large enough effect; inconclusive means small, poorly fitted or top-dose-only effect; inactive means flat fitted curve, though single readings scatter.
# Target: Calcium and integrin-binding protein 1 (Homo sapiens) (UniProt Q99828)
# Sequence (Q99828 whole entry, looked up): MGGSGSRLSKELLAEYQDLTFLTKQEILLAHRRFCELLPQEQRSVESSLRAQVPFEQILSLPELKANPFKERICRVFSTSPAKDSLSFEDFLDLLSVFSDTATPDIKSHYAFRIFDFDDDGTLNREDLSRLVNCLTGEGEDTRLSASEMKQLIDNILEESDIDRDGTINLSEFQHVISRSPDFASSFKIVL
# Assay: Primary qHTS for Identification of Calcium Integrin Binding Protein 1 (CIB1) Competitor (AID 1508620);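 further: GST tagged CIB1 binding a fluorescein labelled alphaIIb integrin peptide tracer; top concentration of the series differs between compounds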
# Procedure, shortened: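 Fluorescence polarization competition: CIB1-GST (1 uM final) preincubated with compound 15 min at room temperature, then FITC-labeled alphaIIb peptide (100 nM final) added for another 15 min. Polarization read at Ex 480/Em 540.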
row,SMILES,Potency
1,N#Cc1nc(Nc2ccccc2)nc(NC2CCCCC2)n1,inactive
2,CC(=O)Nc1sc2c(c1-c1ccc(F)cc1)CCNC2,inactive
3,COc1cc(NS(=O)(=O)c2ccc3ccccc3c2)c2ncccc2c1,inactive
4,C[C@@H](N)C(=O)Nc1cccc(-c2nn3c(=O)cc(N4CCNCC4)nc3s2)c1,inactive
5,c1nc(NCC2CCCO2)c2ccc(-c3ccc4c(c3)OCO4)cc2n1 (configuration not stated),inactive
6,Cc1noc(-c2sc3c(c2-c2nc4ccccc4s2)CCNC3)n1,inactive
7,Cn1ccc2cc(-c3csc(N4CCC(C(N)=O)CC4)n3)ccc21,inactive
8,O=C(NC1CCCc2c1cnn2-c1ccc(F)cc1F)C1CC1 (configuration not stated),inactive
9,Cc1ccc(OCCn2c(CCNC(=O)c3cccc(NC(=O)OC(C)(C)C)c3)nc3ccccc32)cc1,inactive
10,Cc1c(C(=O)OCC2CC2)[nH]c2c1C(=O)CC(c1ccco1)C2 (configuration not stated),inactive
11,O=C(c1ccccc1O)N(Cc1ccccc1)Cc1ccccc1,inactive
12,O=C(Cc1nnc(-c2ccncc2)s1)Nc1ccc(F)c(C(F)(F)F)c1,inactive
13,CC(=O)N1CCN(c2ccc(NCc3ccc4c(c3)OCO4)cc2)CC1,inactive
14,CN(Cc1ccco1)c1ncnc2ccc(-c3cccc(Cl)c3)cc12,inactive
15,CC(=O)Nc1sc2c(c1-c1ccc(C)cc1)CCNC2,inactive
16,O=C(OCC#CCSc1nnc(-c2cccc3ccccc23)o1)c1cccc2[nH]ccc12,inactive

row,SMILES,Potency
1,Cc1ccc(Cl)cc1NS(=O)(=O)c1cc2c(cc1F)NC(=O)CC2,inactive
2,COc1cc(CNc2ncnc3ccc(-c4c(C)noc4C)cc23)cc(OC)c1OC,inactive
3,COc1ccc(C2NC(=O)c3ccccc3N2)cc1COc1ccc(NC(C)=O)cc1 (configuration not stated),inactive
4,O=C(/C=C/c1ccc([N+](=O)[O-])o1)Nc1cccc([S+](=O)([O-])Nc2ccccc2F)c1,inactive
5,COc1cccc(-c2nc(SC)nc3sc(C(=O)NC(C)(C)C)c(N)c23)c1,inactive
6,Cc1cccc(C2N=C(Nc3nc4ccccc4o3)NC3=C2C(=O)CCC3)c1 (configuration not stated),inactive
7,COc1cc(O)c(C(CC(=O)N2CCC(Cc3ccccc3)CC2)c2ccc3c(c2)OCO3)c(OC)c1 (configuration not stated),inactive
8,O=C(OCC#CCSc1nnc(-c2cccc3ccccc23)o1)c1ccc(Cl)cc1,inactive
9,Clc1cccc(-c2ccc3ncnc(NCc4ccc5c(c4)OCO5)c3c2)c1,inactive
10,COc1ccc(C2=Nn3c(nnc3-c3ccccc3F)SC2)cc1OC1CCOC1 (configuration not stated),inactive
11,O=C(Cc1ccc(Cl)c(Cl)c1)Nc1ccc([S+](=O)([O-])Nc2ccc([N+](=O)[O-])cc2)cc1,inactive
12,Fc1ccc(Nc2nc(-c3ccnc(C(F)(F)F)c3)nc3ccccc23)cc1F,inactive
13,Cc1ccc(NS(=O)(=O)c2ccc3c(c2)CCC(=O)N3)cc1Cl,inactive
14,Cc1ccc(OCCn2c(CCNC(=O)c3ccccc3C)nc3ccccc32)cc1,inactive
15,Brc1cnc2nc(SCc3ccccc3)[nH]c2c1,inactive
16,O=C1c2ccccc2C(=O)N1c1ccncc1,inactive
